Laboratory results published in PubChem BioAssay (NCI).
Values joined by “and” are separate entries in the source; they are usually repeats but may differ in a detail not shown here. Identical values can stand only once. Compounds without any hit were thinned out: in the full panel of roughly 79,000, 15% have a hit. Cut-off read from the data, not from the text of the source: active = growth inhibition above about 70%; inactive = the rest.

Key:
[1] = NCI Yeast Anticancer Drug Screen. Data for the rad50 strain (AID 155);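 note: 0% = growth of vehicle-only cultures of the same strain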; conditions: S. cerevisiae rad50 strain growth inhibition; at 50.0 µM; stronger effect = higher value
How it was run: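 Compounds were tested on a yeast strain with an engineered DNA damage repair alteration; the reported value is growth inhibition normalised to vehicle treatment.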

[2] = NCI Yeast Anticancer Drug Screen. Data for the mec2-1 strain (AID 157); conditions: S. cerevisiae mec2-1 strain, at 50.0 µM, stronger effect = higher value
How it was run: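 Strain: mec2-1 (DNA repair/cell cycle alteration). Compound exposure, then growth measured; inhibition expressed relative to vehicle.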

[3] = NCI Yeast Anticancer Drug Screen. Data for the sgs1 mgt1 strain (AID 161);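 note: 0% = growth of cultures given vehicle only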; conditions: S. cerevisiae sgs1 mgt1 strain, at 50.0 µM, stronger effect = higher value
How it was run: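 Test agents were incubated with a DNA-repair-mutant yeast strain. Growth was then read and compared against vehicle-treated controls.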

[4] = NCI Yeast Anticancer Drug Screen. Data for the cln2 rad14 strain (AID 165);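 note: 0% = growth equal to vehicle treated cultures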; conditions: S. cerevisiae cln2 rad14 strain, at 50.0 µM, stronger effect = higher value
How it was run: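 Compounds are applied to the cln2 rad14 yeast strain, and growth is then compared with that of vehicle-treated cultures to give inhibition.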

[5] = NCI Yeast Anticancer Drug Screen. Data for the bub3 strain (AID 167); conditions: S. cerevisiae bub3 mutant strain, at 50.0 µM, stronger effect = higher value
How it was run: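 Growth of a checkpoint-deficient yeast mutant is measured after compound exposure. Values represent inhibition relative to vehicle.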

[6] = NCI Yeast Anticancer Drug Screen. Data for the mlh1 rad18 strain (AID 175); conditions: S. cerevisiae mlh1 rad18 strain growth inhibition; at 50.0 µM; stronger effect = higher value
How it was run: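 Read-out is yeast growth inhibition, calculated against vehicle-only controls. The compound was applied to a strain engineered with DNA damage repair alterations.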

Measured: growth inhibition

CNN
inactive: [1] 19.6% | [2] -4.8% | [3] 34.1% | [4] 3.3% | [5] -1.8% | [6] 40.1%

c1ccc(CC[n+]2cccc3ccccc32)cc1
inactive: [1] -3.8% | [2] 11.2% | [3] 3.95% | [4] -26.3% | [5] -8.1% | [6] -6.85%

COC1C=CC23c4cc5c(cc4COC2(O)CN(C)C3C1)OCO5 (stereo unspecified)
inactive: [1] -18.2% | [2] -26.2% | [3] -56.5% | [4] -4.5% | [5] -18.9% | [6] -28.6%

C#CC1(O)CCCCCC1
inactive: [1] 11.6% | [2] 3.45% | [3] -7.55% | [4] 8.55% | [5] 12.4% | [6] 6.8%

C1=C\CCC2SC2CC/1 (stereo unspecified)
inactive: [1] 2.1% | [2] -16.9% | [3] -5.95% | [4] -14.6% | [5] 12.4% | [6] -7.5%

O=C(N1CCCC1)C1(c2cccc(Cl)c2)CCNCC1
inactive: [1] -26.1% | [2] -53% | [3] -16.2% | [4] 0.25% | [5] -28.1% | [6] -20.7%

CC1C2CCC3C(O)C2(CC(O)C2(O)C1CC(O)C2(C)C)CC3(C)O (stereo unspecified)
inactive: [1] 11.6% | [2] -24.8% | [3] 6.85% | [4] 13.3% | [5] -5.15% | [6] -4.35%

Cc1cc(C=C2C(=O)NC(=S)NC2=O)c(C)n1-c1ccccc1
inactive: [1] 14.3% | [2] -4.6% | [3] 17.7% | [4] -43.3% | [5] 8.6% | [6] 5.15%

O=C1NC(=O)C(CCC(=O)c2ccc3ccccc3c2)C(=O)N1
inactive: [1] -29.1% | [2] -22.8% | [3] -57.6% | [4] -10.8% | [5] -34.8% | [6] -25.8%

NC(=O)NNC(=O)C(Cl)(Cl)Cl
inactive: [1] -0.45% | [2] -8.55% | [3] 5.6% | [4] -63.3% | [5] -4.65% | [6] -14.2%

O=[N+]([O-])c1cc(Cl)ccc1Cl
inactive: [1] 11.6% and 28.9% | [2] 4.4% and -26.1% | [3] 4.75% and -10.9% | [4] 3.95% and -47.9% | [5] -6.85% and -12.7% | [6] 0.35% and -8.7%

CCC1(CC)C(=O)C=CNC1=O
inactive: [1] 17.6% | [2] -20.6% | [3] 11.7% | [4] 1.1% | [5] -8.15% | [6] 8.15%

CCCCNC(c1ccc(OC)cc1)C(O)c1ccc(OC)cc1 (stereo unspecified)
inactive: [1] 2.35% | [2] -17.3% | [3] -2.95% | [4] -25.6% | [5] 7.1% | [6] -14.1%

CCOC(=O)C(C)Br (stereo unspecified)
inactive: [1] 15% | [2] 5.3% | [3] 28.3% | [4] -24.7% | [5] 44.6% | [6] -8.2%

CN1CCC2=C(c3ccccc3)c3ccccc3C2C1 (stereo unspecified)
inactive: [1] 10.3% | [2] -0.55% | [3] 13.4% | [4] -9.85% | [5] 3.8% | [6] 3.55%

O=c1[nH]c(O)c(N=Nc2ccc([N+](=O)[O-])cc2[N+](=O)[O-])c(=O)[nH]1
inactive: [1] 14.7% | [2] 15.4% | [3] 22.2% | [4] 14.7% | [5] -11.7% | [6] 7.35%

CCN(CC)C(=O)N1CN(c2ccccc2)C2(CCN(CCCC3(c4ccc(F)cc4)OCCO3)CC2)C1=O
inactive: [1] 24.7% | [2] 24.1% | [3] 48% | [4] 19.7% | [5] 23.8% | [6] 49.9%

NC(=O)/C=C/C(=O)O
inactive: [1] 19% | [2] 9.75% | [3] 10.5% | [4] -8.25% | [5] 11% | [6] 14%

Clc1ccc(N=P(c2ccccc2)(c2ccccc2)c2ccccc2)cc1.[Cl][Co][Cl]
inactive: [1] 49% | [2] 11.1% | [3] 44.5% | [4] 18.1% | [5] 22.1% | [6] 14.6%

c1ccc(C[P+]2(c3ccccc3)CCCCC2)cc1
inactive: [1] -12.7% | [2] -1.05% | [3] -0.55% | [4] -22.6% | [5] -4.95% | [6] 3.1%

Cc1cc(S(=O)(=O)[O-])ccc1-n1nc(C)[c-](N=Nc2cc(S(=O)(=O)[O-])ccc2C(=O)[O-])c1=O.[Cr+3].[Na+].[OH-] (stereo unspecified)
inactive: [1] -19.4% | [2] -30.5% | [3] -11.6% | [4] -35.4% | [5] -16.3% | [6] -17.1%
